# Experiments:
# Assay in all cases: DAPPL (digital affinity profiling via proximity ligation, sequencing); 10 mM Tris-HCl pH 7.5, 50 mM NaCl, 1 mM DTT, 4% glycerol, room temperature, 30 min; GST-TFs on glutathione beads, 16-mer random dsDNA library, 0.1% formaldehyde crosslink after washing; high values mean tight binding
# FEV = target: T1, FEV (Homo sapiens, UniProt Q99581 1-238); settings: protein: recombinant; tags: N-terminal GST; dsDNA, one strand shown
# T1 sequence: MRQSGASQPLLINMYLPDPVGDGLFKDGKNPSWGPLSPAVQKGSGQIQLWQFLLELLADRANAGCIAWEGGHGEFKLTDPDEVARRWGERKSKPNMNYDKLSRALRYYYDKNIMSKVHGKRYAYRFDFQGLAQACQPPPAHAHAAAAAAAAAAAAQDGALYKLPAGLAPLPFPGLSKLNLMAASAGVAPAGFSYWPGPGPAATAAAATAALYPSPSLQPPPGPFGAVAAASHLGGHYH
# Procedure, shortened: (§1)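 Pools were built from human transcription factors expressed in yeast as GST fusions, captured on glutathione beads and DNA-barcoded, along with a tag-only sample. Incubation with 200 nmole of a 16-mer random double-stranded DNA library lasted 30 min at room temperature in Tris/NaCl/DTT/glycerol buffer, and was followed by washing, 0.1% formaldehyde crosslinking, proximity ligation, PCR amplification and Illumina NextSeq500 sequencing. Binding signal is the quotient of each hexamer's read frequency for a factor and its frequency for the tag-only sample.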
# ETV5 = ETV5 (Homo sapiens, UniProt P41161 1-510); settings: protein: recombinant; tags: N-terminal GST; dsDNA, one strand shown
# Procedure, shortened: as §1
# HSF1 = HSF1 (Homo sapiens, UniProt Q00613 1-529); settings: protein: recombinant; tags: N-terminal GST; chain copies: 3; dsDNA, one strand shown
# Procedure, shortened: as §1
# SPIC = target: T2, SPIC (Homo sapiens, UniProt Q8N5J4 1-248); settings: protein: recombinant; tags: N-terminal GST; dsDNA, one strand shown
# T2 sequence: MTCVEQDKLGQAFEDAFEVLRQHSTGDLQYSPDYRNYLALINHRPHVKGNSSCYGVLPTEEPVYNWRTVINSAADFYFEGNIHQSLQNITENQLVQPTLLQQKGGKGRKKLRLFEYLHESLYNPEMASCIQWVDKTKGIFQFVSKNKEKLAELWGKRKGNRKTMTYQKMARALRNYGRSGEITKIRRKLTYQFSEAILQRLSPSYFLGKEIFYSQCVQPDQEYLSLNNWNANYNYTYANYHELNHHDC
# Procedure, shortened: as §1
# ELF4 = ELF4 (Homo sapiens, UniProt Q99607 1-663); settings: protein: recombinant; tags: N-terminal GST; dsDNA, one strand shown
# Procedure, shortened: as §1
# ELK4 = target: T3, ELK4 (Homo sapiens, UniProt P28324-2 1-405); settings: protein: recombinant; tags: N-terminal GST; dsDNA, one strand shown
# T3 sequence: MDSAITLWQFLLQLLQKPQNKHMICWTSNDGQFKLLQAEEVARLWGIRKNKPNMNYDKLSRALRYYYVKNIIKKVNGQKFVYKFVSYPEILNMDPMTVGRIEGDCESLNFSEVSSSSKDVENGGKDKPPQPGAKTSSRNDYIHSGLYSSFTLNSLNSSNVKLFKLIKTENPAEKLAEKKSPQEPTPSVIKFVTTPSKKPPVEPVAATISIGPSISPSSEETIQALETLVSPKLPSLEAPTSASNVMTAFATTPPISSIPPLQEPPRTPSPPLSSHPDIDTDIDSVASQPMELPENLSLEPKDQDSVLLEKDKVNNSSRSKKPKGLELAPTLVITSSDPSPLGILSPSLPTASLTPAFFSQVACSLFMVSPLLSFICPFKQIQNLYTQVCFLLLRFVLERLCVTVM
# Procedure, shortened: as §1
# ETV2 = target: T4, ETV2 (Homo sapiens, UniProt O00321 1-342); settings: protein: recombinant; tags: N-terminal GST; dsDNA, one strand shown
# T4 sequence: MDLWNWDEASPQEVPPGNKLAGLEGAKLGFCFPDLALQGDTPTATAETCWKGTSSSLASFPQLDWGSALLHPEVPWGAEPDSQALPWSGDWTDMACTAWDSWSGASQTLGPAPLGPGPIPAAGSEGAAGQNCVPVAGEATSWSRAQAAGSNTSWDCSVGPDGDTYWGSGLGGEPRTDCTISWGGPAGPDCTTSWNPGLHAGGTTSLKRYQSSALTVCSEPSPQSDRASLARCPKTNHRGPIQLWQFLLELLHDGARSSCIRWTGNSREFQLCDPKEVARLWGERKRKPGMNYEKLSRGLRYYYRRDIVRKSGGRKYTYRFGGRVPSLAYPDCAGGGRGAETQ
# Procedure, shortened: as §1
# ELF3 = target: T5, ELF3 (Homo sapiens, UniProt P78545 1-371); settings: protein: recombinant; tags: N-terminal GST; dsDNA, one strand shown
# T5 sequence: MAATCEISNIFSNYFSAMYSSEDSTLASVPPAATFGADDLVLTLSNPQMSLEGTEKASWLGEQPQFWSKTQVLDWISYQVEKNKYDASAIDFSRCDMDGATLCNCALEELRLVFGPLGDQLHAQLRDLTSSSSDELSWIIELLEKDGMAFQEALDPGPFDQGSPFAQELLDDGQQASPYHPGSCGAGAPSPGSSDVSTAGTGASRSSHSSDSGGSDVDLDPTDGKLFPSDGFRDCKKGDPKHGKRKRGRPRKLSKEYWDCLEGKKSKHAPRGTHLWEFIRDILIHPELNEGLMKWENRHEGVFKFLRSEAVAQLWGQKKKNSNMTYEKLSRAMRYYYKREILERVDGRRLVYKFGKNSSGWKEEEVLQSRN
# Procedure, shortened: as §1
# CRX = CRX (Homo sapiens, UniProt O43186 1-299); settings: protein: recombinant; tags: N-terminal GST; dsDNA, one strand shown
# Procedure, shortened: as §1
# ETV1 = ETV1 (Homo sapiens, UniProt P50549 1-477); settings: protein: recombinant; tags: N-terminal GST; dsDNA, one strand shown
# Procedure, shortened: as §1
# Chain of CRX (O43186 whole entry): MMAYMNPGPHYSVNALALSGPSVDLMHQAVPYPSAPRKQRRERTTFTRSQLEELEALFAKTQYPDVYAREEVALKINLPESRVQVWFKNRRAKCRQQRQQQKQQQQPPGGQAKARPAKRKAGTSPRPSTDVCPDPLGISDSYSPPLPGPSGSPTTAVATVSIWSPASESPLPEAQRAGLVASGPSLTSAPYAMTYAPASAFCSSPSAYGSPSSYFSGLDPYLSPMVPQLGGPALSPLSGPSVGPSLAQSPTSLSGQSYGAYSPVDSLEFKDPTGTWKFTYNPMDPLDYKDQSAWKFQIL
# Chain of ETV1 (P50549 whole entry): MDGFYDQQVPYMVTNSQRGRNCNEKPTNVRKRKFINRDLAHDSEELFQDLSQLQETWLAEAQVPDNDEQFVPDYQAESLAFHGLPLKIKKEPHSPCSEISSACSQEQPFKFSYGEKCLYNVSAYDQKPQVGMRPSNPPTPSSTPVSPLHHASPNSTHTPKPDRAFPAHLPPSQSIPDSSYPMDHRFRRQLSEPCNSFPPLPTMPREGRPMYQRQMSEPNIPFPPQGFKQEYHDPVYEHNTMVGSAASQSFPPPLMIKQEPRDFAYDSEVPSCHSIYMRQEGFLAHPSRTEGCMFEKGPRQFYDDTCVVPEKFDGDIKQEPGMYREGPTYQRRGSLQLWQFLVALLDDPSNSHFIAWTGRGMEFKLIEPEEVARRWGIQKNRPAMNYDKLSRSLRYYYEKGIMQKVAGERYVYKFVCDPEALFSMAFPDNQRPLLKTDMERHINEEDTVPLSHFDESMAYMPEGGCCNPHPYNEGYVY
# Chain of HSF1 (Q00613 whole entry): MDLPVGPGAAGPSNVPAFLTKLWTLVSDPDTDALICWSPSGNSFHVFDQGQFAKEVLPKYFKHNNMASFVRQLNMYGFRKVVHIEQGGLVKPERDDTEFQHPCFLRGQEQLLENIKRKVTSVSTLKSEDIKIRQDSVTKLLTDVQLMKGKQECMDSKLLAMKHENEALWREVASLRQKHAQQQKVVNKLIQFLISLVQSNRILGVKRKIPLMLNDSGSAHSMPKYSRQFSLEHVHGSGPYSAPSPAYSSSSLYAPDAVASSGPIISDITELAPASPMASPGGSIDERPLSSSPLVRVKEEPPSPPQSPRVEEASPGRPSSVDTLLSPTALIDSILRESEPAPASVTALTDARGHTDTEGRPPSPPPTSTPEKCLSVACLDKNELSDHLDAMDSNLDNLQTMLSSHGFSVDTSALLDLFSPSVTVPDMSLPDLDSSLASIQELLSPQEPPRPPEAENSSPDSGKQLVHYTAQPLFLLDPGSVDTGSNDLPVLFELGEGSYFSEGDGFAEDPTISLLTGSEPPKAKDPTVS
# Chain of ETV5 (P41161 whole entry): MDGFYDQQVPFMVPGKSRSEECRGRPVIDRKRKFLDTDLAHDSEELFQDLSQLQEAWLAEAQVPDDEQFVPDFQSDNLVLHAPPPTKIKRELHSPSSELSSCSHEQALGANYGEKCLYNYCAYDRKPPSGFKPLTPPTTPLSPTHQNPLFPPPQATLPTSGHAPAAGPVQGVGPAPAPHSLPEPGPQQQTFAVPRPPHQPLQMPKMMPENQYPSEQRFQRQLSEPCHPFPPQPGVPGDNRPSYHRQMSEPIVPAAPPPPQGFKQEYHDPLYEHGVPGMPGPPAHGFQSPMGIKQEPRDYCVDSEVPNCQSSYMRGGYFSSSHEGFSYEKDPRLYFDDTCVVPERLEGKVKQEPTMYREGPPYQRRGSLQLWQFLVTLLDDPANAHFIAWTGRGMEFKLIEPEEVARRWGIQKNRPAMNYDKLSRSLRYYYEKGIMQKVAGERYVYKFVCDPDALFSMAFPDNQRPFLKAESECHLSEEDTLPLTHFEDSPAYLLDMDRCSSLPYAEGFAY
# Chain of ELF4 (Q99607 whole entry): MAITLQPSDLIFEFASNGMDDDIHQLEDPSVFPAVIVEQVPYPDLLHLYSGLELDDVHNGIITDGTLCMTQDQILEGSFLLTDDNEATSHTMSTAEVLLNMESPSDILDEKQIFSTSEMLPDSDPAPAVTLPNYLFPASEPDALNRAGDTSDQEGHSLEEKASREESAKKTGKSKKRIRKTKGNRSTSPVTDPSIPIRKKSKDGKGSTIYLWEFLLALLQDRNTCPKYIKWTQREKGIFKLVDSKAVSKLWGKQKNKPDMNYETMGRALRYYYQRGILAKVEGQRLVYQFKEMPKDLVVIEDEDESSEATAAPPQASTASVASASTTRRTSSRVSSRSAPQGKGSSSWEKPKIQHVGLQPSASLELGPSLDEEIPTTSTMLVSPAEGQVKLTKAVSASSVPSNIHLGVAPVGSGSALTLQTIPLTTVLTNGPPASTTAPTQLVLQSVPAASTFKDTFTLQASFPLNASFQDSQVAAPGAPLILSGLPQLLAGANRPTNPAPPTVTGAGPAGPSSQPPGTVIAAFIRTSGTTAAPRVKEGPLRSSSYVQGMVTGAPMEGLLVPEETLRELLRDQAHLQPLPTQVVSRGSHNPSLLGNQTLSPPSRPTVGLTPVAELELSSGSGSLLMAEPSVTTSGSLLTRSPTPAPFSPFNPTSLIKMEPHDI
sequence,measurement,setting,value
ACCTAT,binding signal,FEV,"1.15 fold enrichment (6-mer frequency, TF over GST control)"
same,binding signal,ETV5,"1.14 fold enrichment (6-mer frequency, TF over GST control)"
same,binding signal,HSF1,"1.05 fold enrichment (6-mer frequency, TF over GST control)"
same,binding signal,SPIC,"1.11 fold enrichment (6-mer frequency, TF over GST control)"
same,binding signal,ELF4,"1.24 fold enrichment (6-mer frequency, TF over GST control)"
same,binding signal,ELK4,"1.13 fold enrichment (6-mer frequency, TF over GST control)"
same,binding signal,ETV2,"1.28 fold enrichment (6-mer frequency, TF over GST control)"
same,binding signal,ELF3,"1.24 fold enrichment (6-mer frequency, TF over GST control)"
same,binding signal,CRX,"1.09 fold enrichment (6-mer frequency, TF over GST control)"
same,binding signal,ETV1,"1.21 fold enrichment (6-mer frequency, TF over GST control)"
